Our source for the outcome and AC50 values is PubChem BioAssay (EPA / NIEHS).

Activity calls are given as the source filed them. How the source made its calls: active means hit-call score of the fitted dose curve at least 0.9, where 1 is the maximum; inactive means score below 0.9.

As usually defined, the AC50 is the midpoint of the concentration-response curve, whichever way the signal moves.

Read-out in one experiment: Urokinase-type plasminogen activator receptor (uPAR), PLAUR (gene 5329)
In words: BSK_4H_uPAR: BioMAP Diversity Plus: 4H Assay for Urokinase-type plasminogen activator receptor (uPAR) Biomarker Activity (AID 2283030). Conditions: primary human endothelial cells (HUVEC); actives raise or lower the signal. The essentials: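 Chemicals are dosed onto human vascular endothelial primary cells (umbilical vein). After 24 h, uPAR is read by ELISA. Gain or loss of signal is fitted relative to DMSO.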
With `S=C(NC1CCCCC1)NC1CCCCC1`, the outcome was inactive.

Take `C/C=C\C/C=C/CCCCCCCCOC(C)=O`: the outcome was inactive.

Consider `c1ccc(-c2ccccn2)nc1`, for which the result was inactive.

Read-out in another experiment: Vascular endothelial growth factor receptor 2 (Homo sapiens) (UniProt P35968)
The experiment can be described thus: BSK_4H_VEGFRII: BioMAP Diversity Plus: 4H Assay for Vascular endothelial growth factor receptor 2 (VEGFR2) Biomarker Activity (AID 2283031). The following applies: primary human endothelial cells (HUVEC); actives raise or lower the signal. The method, boiled down:
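VEGFRII levels on human vascular endothelial primary cells were determined by ELISA at 24 hours post-dosing, with gain- or loss-of-signal fitted against DMSO controls.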
As to `S=C(NC1CCCCC1)NC1CCCCC1`, the outcome was inactive.

Take `C/C=C\C/C=C/CCCCCCCCOC(C)=O`: the result was inactive.

Consider `c1ccc(-c2ccccn2)nc1`, for which the outcome was inactive.

Read-out in a further experiment: Human Leukocyte Antigen - DR isotype (HLADR), HLA-DRA (gene 3122)
The experiment can be described thus: BSK_BE3C_HLADR: BioMAP Diversity Plus: BE3C Assay for Human Leukocyte Antigen - DR isotype (HLADR) Biomarker Activity (AID 2283032). The following applies: primary human bronchial epithelial cells; actives raise or lower the signal. The essentials: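 Primary human bronchial epithelial cells (BE3C); 24 h chemical exposure; HLA-DR by ELISA; bidirectional curve fit vs DMSO baseline.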
Take `S=C(NC1CCCCC1)NC1CCCCC1`: the result was inactive.

As to `C/C=C\C/C=C/CCCCCCCCOC(C)=O`, the half-maximal activity concentration (AC50) is 25.7 µM (active).

Take `c1ccc(-c2ccccn2)nc1`: the outcome was inactive.
